# Screens: PubChem, National Center for Advancing Translational Sciences (NCATS)
# The list is not random: actives were taken first. Their share in the collection is about 12%.
# FMDV antiviral: blocks foot and mouth disease virus | FMDV antiviral cell-based qHTS | Potency, µM (highest dose often 57.9 µM), without a hit: top-dose activity change, negative = inhibition, hits mostly inhibitors | 1.2% of 410,000 active; calls by dose curve; tested in HEK293T cells; further: read-out not given here; potency means the concentration at half of the fitted maximal effect; on the % scale 0 is the no-effect control and ±100 the full control effect; nearly all actives have a fitted effect of over 45% in size
# Sm TGR block: S. mansoni TGR enzyme inhibition | Q962Y6 | Potency, µM (top dose mostly 114 µM), for inactives: at the top dose activity change, negative = inhibition, hits mostly inhibitors | 3% of 360,000 active | AID 485364 | purified TGR, DTNB reduction, TNB absorbance 405 nm; active means well fitted inhibition curve with a large enough effect; inconclusive means small, poorly fitted or top-dose-only effect; inactive means no such curve, though single readings can be large or run the other way; further: potency means the concentration at half of the fitted maximal effect; on the % scale 0 is the no-effect control and ±100 the full control effect; nearly all actives have a fitted effect of over 60% in size
#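 TGR 20 nM + NADPH 100 uM (dispensed conc.), cpd preinc 15 min RT; start with NADPH (500 uM addition) then DTNB (15 mM addition). Kinetic TNB absorbance, 405 nm filter. Four-parameter Hill fit across titration.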
# Cycloheximide cs: counter-screen hit for Shiga toxin inhibitors, cycloheximide; cell reporter, cycloheximide protein synthesis inhibition counterscreen; max response, %; 12% of 300,000 active; AID 2314; in the data active means max response mostly above about 13%, no sharp cut-off; inactive means mostly below about 14%; further: read at 38.3 µM for the half of the compounds with a filed dose; 0% is about no effect
# Shiga toxin inh: Shiga toxin inhibition | AID 2315 | 9.2% of 290,000 active | Vero cells, Shiga toxin protein synthesis inhibition reporter | inhibition, % at 38.7 µM; in the data active means inhibition mostly above about 28%, no sharp cut-off; inactive means mostly below about 43%; further: 0% is about no effect
# Numbers without * were called inactive; ? = inconclusive; · = no result shown; + = active, no number; [ ] = another dose, or the depositor's remark.
SMILES,FMDV antiviral,Sm TGR block,Cycloheximide cs,Shiga toxin inh
CCc1nnc(NC(=O)c2c(C)nn(-c3ccccc3)c2Cl)s1,-23.1%,0.6%,42.4*,31.0
Cc1ccc2c(c1)C(=C(C#N)C#N)C(=O)N2CCN1CCOCC1,?,3.16µM*,-1.7,-14.9
COc1cccc(C(=O)Nc2nc3ccccc3[nH]2)c1,-66.7%,7.7%,26.9*,28.6
COc1ccc(CCc2nnc(CCC(=O)N(C)Cc3ccnc4ccccc34)o2)cc1,?,-5.6%,30.3*,23.1*
CN1C(=O)Cc2cc(S(=O)(=O)NCc3ccc(Cl)cc3)ccc21,9.6%,13.4%,·,·
O=C(CCC(=O)N1CCSc2ccccc21)Nc1ccc(Cl)cc1,-27.6%,-0.3%,·,·
COc1ccc(CNC(=O)Cn2ncn3c(cc4ccccc43)c2=O)cc1,-17.5%,-0.5%,-2.3,-11.0
Cc1ccc2onc(CC(=O)N3CCN(c4cc(Cl)ccc4C)CC3)c2c1,-20.1%,-31.2%,·,·
CC(C)(C)C1CCC(=NNc2nc3ccccc3[nH]2)CC1 (stereo not given),-14.4%,-13.0%,36.6*,68.5*
O=C(c1cnc(-c2ccccc2)s1)c1ccc(Cl)cc1Cl,18.6%,8.3%,11.9,10.3
COc1ccc(C(=O)N[C@H](C(=O)NCc2ccco2)C(C)C)cc1,-8.5%,0.5%,4.8,-12.1
O=Cc1ccc(OCc2cccc(C(F)(F)F)c2)cc1O,4.4%,-4.6%,11.8,11.2
CCOC(=O)c1ccccc1NC(=O)N1CCC(CN2CCOCC2)CC1,-1.7%,-15.0%,·,·
CC(=O)c1ccc(NC(=O)COc2ccccc2C(=O)Nc2ccccc2)cc1,-17.9%,10.8%,13.4*,49.0*
CCC(=O)Oc1oc(-c2ccccc2)nc1C=Nc1ccc(C)cc1,-11.1%,-24.8%,8.8,10.2
CCN1C(=O)/C(=C/c2nc3ccccc3c(=O)[nH]2)c2ccccc21,17.2%,-15.9%,25.5*,-2.8
CCCn1c(CCC(=O)Nc2ccc(C)c(Cl)c2)nc2cccnc21,-20.6%,-12.3%,·,·
CCCCC/C=C\C/C=C\C/C=C\C/C=C\CCCCCC(=O)O,21.2%[6.7 µM],·,·,·
CCOC(=O)c1cnc2ccc(C)cc2c1N(C)Cc1ccccc1,-25.9%,12.1%,1.5,21.7
COc1ccccc1C(c1nnnn1Cc1ccco1)N1CCN(c2cccc(C)c2C)CC1 (stereo not given),-3.3%,-12.8%,28.0*,43.4*
COc1ccc(NC(=O)CC2C(=O)N(c3ccc(C)cc3)C(=O)N2CCc2ccccc2)cc1 (stereo not given),-5.8%,5.0%,·,·
Fc1ccccc1-c1csc(-c2cccnc2)n1,62.6%,?,47.8*,37.8*
Fc1ccc(Nc2nc(SCc3ccccc3F)nc3ccccc23)cc1,-27.3%,2.8%,·,·
C=CCNC(=S)N1N=C(c2ccco2)CC1c1ccco1 (stereo not given),-3.0%,·,·,·
C/C(N)=C(/C#N)C(=O)CSc1nnc(Nc2cccc(C)c2)s1,93.3%,3.8%,30.9*,67.1*
SMILES,FMDV antiviral,Sm TGR block,Cycloheximide cs,Shiga toxin inh
COc1ccc(C(=O)O)cc1Nc1nc2ccc(C)cc2n2cnnc12,23.4%,-3.1%,·,·
COc1ccc(-c2cc(C(F)(F)F)n3nc(C(=O)Nc4sc5c(c4C#N)CCC(C)C5)cc3n2)cc1OC (stereo not given),6.1%,1.5%,·,·
COc1cccc(CN2C(=O)NC(C)(C3CCN(Cc4cc(F)cc(F)c4)CC3)C2=O)c1OC (stereo not given),-3.3%,·,·,·
CCOc1ccc(-n2c(=O)c3c4c(sc3n(Cc3cccc(Cl)c3)c2=O)CCCC4)cc1,-8.5%,0.5%,·,·
O=C(Cn1ncc2c([nH]c3ccccc32)c1=O)NCCCN1CCN(c2ccc(F)cc2)CC1,?,8.8%,·,·
O=C(Nc1cccc(-c2csc(Nc3ccc(Cl)cc3)n2)c1)c1cccc(C(F)(F)F)c1,?,8.6%,12.3*,42.2*
O=C(NCCO)/C(=C/c1ccc2c(c1)OCO2)NC(=O)c1ccc(Br)cc1,-3.4%,10.9%,40.6*,74.3*
Cc1ccc(NC(=O)CN2C(=O)CSc3ccc(S(=O)(=O)N(C)C)cc32)cc1C,3.9%,3.2%,·,·
Cc1ccc(NC(=O)CN2C(=O)C(c3ccccc3)=NC2(C)C)cc1C,-12.0%,-0.9%,·,·
CCCc1cc(=O)[nH]c(SCCc2ccccc2)n1,39.5%,6.7%,12.4*,29.8
Cc1oc(-c2ccccc2Cl)nc1CSc1nc2c(c(=O)[nH]1)CCC2,22.4µM*,-17.0%,-5.2,-3.3
Nc1ccc(-c2nc3c(Cl)cc(N)cc3[nH]2)cc1,3.98µM*,5.5%,-8.1,-19.9
O=C(c1ccccc1)C(CN1CCCCC1)c1ccccc1 (stereo not given),28.2µM*,·,·,·
O=C(NCc1ccccc1)c1ccccc1Br,-6.4%,-9.2%,2.6,8.4
O=C(NCCc1ccccc1)c1ccc2c(c1)N(Cc1ccccc1Cl)C(=O)c1ccccc1S2,-1.8%,8.5%,·,·
c1cncc(-c2nc3c(ccc4ccccc43)[nH]2)c1,·,10.0%,12.4*,77.0*
Cc1c(Cl)cccc1Nc1nc(NCCO)c2ccccc2n1,-11.2%,-0.1%,16.5*,44.7*
CC1CN(CC(=O)NN=C(c2ccccc2)c2ccccc2)CC(C)O1 (stereo not given),-19.5%,1.9%,0.9,15.4
COc1ccc(Cl)cc1C(=O)NCC(c1ccc(N(C)C)cc1)N1CCCC1 (stereo not given),-22.5%,1.3%,·,·
CN(C)CC(C(=O)c1ccccc1)c1ccccc1 (stereo not given),17.8µM*,35.5µM*,-4.4,-15.9
Cn1cccc1-c1nc2ccc([N+](=O)[O-])cc2[nH]1,15.4%,-10.8%,32.5*,39.7*
Cc1cccc2c(N3CCCC3)nc(CNS(=O)(=O)c3ccccc3Cl)nc12,-7.4%,·,·,·
C/C(=N\Nc1cccc(Cl)c1)C1(C)N(O)C(C)(C)C(c2ccco2)=[N+]1[O-] (stereo not given),-9.7%,?,30.1*,73.7*
COc1ccc(C)cc1NC(=O)C1CCCN(c2ncnc3onc(C)c23)C1 (stereo not given),-7.4%,-0.3%,·,·
Cc1c(Cl)cccc1NC(=O)CCCn1nc(C)c2sc3ccccc3c2c1=O,-16.9%,6.8%,·,·
SMILES,FMDV antiviral,Sm TGR block,Cycloheximide cs,Shiga toxin inh
O=C1c2ccccc2C(=O)N1CCc1csc(-c2ccc(F)cc2)n1,?,17.6%,8.4,10.1
COc1ccc2nc(NCCCO)[nH]c2c1,3.1%,0.6%,-2.3,3.7
COc1ccc(C(=O)NCc2nc(-c3cccc(NC(=O)c4ccc(C)s4)c3)oc2C)cc1,8.9%,·,·,·
CCOC(=S)SCc1cn2cccc(C)c2n1,11.5%,-0.1%,23.9*,4.7
CCOc1ccc(OCc2cccc(C(=O)N3CCCCCC3)c2)cc1,-72.3%,-1.3%,64.8*,+
Fc1ccc(C2CC(c3ccco3)=NN2c2ccccc2)cc1 (stereo not given),-0.9%,-0.2%,19.2,1.5
CCC1CN(CCNC(=O)c2cccc(C(=O)OC)c2)Cc2cc(OC)ccc2O1 (stereo not given),54.1%,·,·,·
COCCCNC(=S)N/N=C/c1cccc(OC)c1O,35.3%,?,41.8*,49.5*
N#Cc1cccc(-c2nc3cnc(N4CCOCC4)nc3n(C[C@H]3CCCO3)c2=O)c1,-13.9%,·,·,·
COC(=O)c1ccc2nc(NC(=O)C3CC3)sc2c1,14.9%,5.5%,49.1*,155.2*
Cc1cccn2cc(CNc3ccccc3)nc12,36.2%,1.3%,50.6*,68.1*
COC(=O)c1cc2oc3ccccc3c2n1Cc1ccc(Cl)cc1,9.4%,1.7%,·,·
COC(=O)c1c(NC(C)=O)sc(C(=O)Nc2ccccc2)c1C,22.2%,13.4%,10.0,27.8
CC(=O)Nc1ccc(S(=O)(=O)N2CCC(n3c(C(F)(F)F)nc4cccnc43)CC2)cc1,2.7%,2.0%,·,·
Cc1ccc(/C=C/C(=O)Nc2ccc([N+](=O)[O-])cc2)o1,-2.1%,15.8µM*,35.5*,74.8*
CC(=O)N/C(=C/c1ccc2c(c1)OCO2)C(=O)Nc1ccccc1,27.2%,-2.8%,26.6*,80.0*
N#Cc1ccc(-c2cccs2)nc1SCc1c(F)cccc1Cl,0.0%,-1.2%,·,·
CCOc1ccc(NC(=O)Cn2nc(CC)n3c(cc4sccc43)c2=O)cc1,-16.3%,12.7%,·,·
